Among the data in PubChem BioAssay AID904 (National Center for Advancing Translational Sciences (NCATS), 2007) are Potency values, retold here.

Each structure is given as a SMILES string. The campaign covered roughly 55,000 compounds. About 530 (0.96%) were called active. Inconclusive results (about 7%) are left out. Calls come from the whole dose curve; as a rule, active = well fitted cell-killing curve with a large enough effect; inconclusive = small, poorly fitted or top-dose-only effect; inactive = no such curve, though single readings can be large or run the other way. Shown is part of a subset that was picked to be rich in actives. A call without a number means that no potency is given here.
Potency is the fitted concentration of half-maximal effect.

This assay is described as follows: qHTS Screen for Compounds that Selectively Target Cancer Cells with p53 Mutations: Cytotoxicity of p53 Null Cells at the Nonpermissive Temperature. Note: nearly all actives have a fitted effect of over 50% in size. To be noted: H1299 p53-null (neo) cells, 39C, ATPlite viability, 24 h; series mostly up to 46.1 µM. From the text: NIH Chemical Genomics Center [NCGC] NIH Molecular Libraries Screening Centers Network [MLSCN] MLSCN Grant: 1 X01 MH079844-01 Assay Submitter (PI): Dr. SUN, YI, University of Michigan NCGC Assay Overview: Synthetic Lethal Screen for Compounds to Kill Cancer Cells with p53 Mutation. Tumor suppressor gene p53 serves as a major cellular barrier against tumorigenesis. […] The goal of this screening is to identify small molecule probes that selectively kill cancer cells with mutations in p53. This screening was carried out using two lines of H1299 lung cancer cells. The H1299-p53 A138V line express a temperature sensitive p53 mutant (p53ts) in which the mutant p53 protein (A138V) is in the mutant confirmation when grown at 39C (the nonpermissive temperature) and in the wild type conformation when grown at 32C (the permissive temperature). A H1299-neo line (p53 null) grown at both 39C and 32C were used as counter-screens to filter out false positive associated with temperature shifting. The small molecular compounds that selectively target mutant p53-containing cancer cells were selected as candidate probes for further study. A cytotoxicity assay based on the measurement of ATP contents in cells was used in this screen. Concentration-responses of all the compounds in the library collection were determined in qHTS using the cell lines and temperature conditions as above.
NCGC Assay Protocol Summary: Both the H1299-p53A138V and H1299-neo cell lines were provided by Dr.Yi Sun, a PI at the University Michigan. The cells were maintained and cultured at 37C. The resuspended frozen cells were used to plate the cells in the 1536-well assay plates at a density of 600 cells per well in 5 ul medium. The assay plates with the cells were incubated at 37C for 16 to 30 hours before the experiments. The library compounds in DMSO solution were added to the cells in assay plates and incubated 24 hours at 39C (for mutant p53 conformation) or 32C (for normal p53 conformation as control). An ATP_lite assay kit (PerkinElmer) was used to determine the cell viability. Tomaxifen (100uM) was used as the positive control for cell killing. Data were normalized to the controls for basal activity (DMSO only) and 100% killing (100uM tamoxifen). AC50 values were determined from concentration-response data modeled with the standard Hill equation. P53 assay protocol: 1. Reagent; 5 uL H1299-p53A138V or H1299-neo cell cells/well 2. Time; overnight; 37C incubation 3. Compounds; 23 nL; 5.9 nM to 46 uM 4. Controls; 23 nL; Tamoxifen 100 uM 5. Time; 24 hr; 39C incubation 6. Reagent; 3 uL; ATP_Lite reagent 7. Time; 20 min; Room Temperature 8. Detection; Luminescence; Viewlux plate reader Keywords: p53, synthetic lethal, cancer, cell viability, cytotoxicity, H1299 cell line, luminescence, MLSMR, MLSCN, NIH Roadmap, qHTS, NCGC
As to `CCOc1ccc(C(NC(=O)c2cc(OC)c(OC)c(OC)c2)c2cc(Cl)c3cccnc3c2O)cc1` (stereo not given), the Potency was 3.55 µM (active). The value for `CN(C)c1cccc(C(=O)Nc2nc3ccc(S(=O)(=O)NC(C)(C)C)cc3s2)c1` was “inactive”; that for `COC(=O)COc1cc(C)cc2oc(=O)c3c(c12)CCCC3` was “inactive”. Take `O=C(Nc1ccc(Cl)cc1C(=O)c1ccccc1)c1cc(Cl)cc(Cl)c1`: the Potency result was “inactive”.

Consider `Cc1ccc(-n2c(/C=C/c3cccc(C(F)(F)F)c3)nc3ccccc3c2=O)cc1`, for which the Potency result was “inactive”.
